{"source": "PubChem BioAssay AID435005", "about": "(Broad Institute, 2010)", "note": "The whole screen tested about 300,000 compounds, of which about 2,400 (0.8%) were called active. Many of the other results were omitted from the sample, so actives are more common in it than they were. Unmarked numbers belong to inactive results.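 The calls were made as follows: active = Every replicate reaches about 75%, or at least half do and their mean reaches it too (limit read from the data); inconclusive = At least half of replicates reach the limit but their mean does not; inactive = Under half of replicates reach the limit.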", "data": [{"test": "inhibitors of cytokine-induced beta cell apoptosis, primary screen, luminescence (AID 435005);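 also: 0% = cytokine-treated negative control wells and 100% = positive control rescue; higher means more ATP so stronger rescue from cytokine killing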", "conditions": "INS-1E cytokine-induced death, ATP luminescence, 48 h; active compounds read high; percent of positive-control rescue, neutral wells zero; concentration not given here", "values": [{"smiles": "O=C(COC(=O)c1n[nH]c2ccccc12)Nc1ccccc1Br", "protection from apoptosis": "2.52%"}, {"smiles": "CC(=O)N1CCCc2cc(S(=O)(=O)N3CCCC(C(=O)N4CCN(c5cccc(Cl)c5)CC4)C3)ccc21", "note": "(stereo not given)", "protection from apoptosis": "89.9% (active)"}, {"smiles": "COc1ccc(S(=O)(=O)N(C)C[C@H]2Oc3c(NC(=O)Nc4ccc5c(c4)OCO5)cccc3C(=O)N([C@H](C)CO)C[C@@H]2C)cc1", "protection from apoptosis": "2.68%"}, {"smiles": "CCOc1ccc2nc(NC(=O)c3cc([N+](=O)[O-])ccc3N3CCOCC3)sc2c1", "protection from apoptosis": "32.1%"}, {"smiles": "CCn1c(=O)c([N+](=O)[O-])c(NCc2ccc3c(c2)OCO3)c2ccccc21", "protection from apoptosis": "1.81%"}, {"smiles": "O=C(c1ccc(OC2CCN(Cc3ccccn3)CC2)cc1)N1CCCCCC1", "protection from apoptosis": "-1.86%"}, {"smiles": "O=C(Nc1cc(S(=O)(=O)N2CCCCC2)ccc1Cl)C1COc2ccccc2O1", "note": "(stereo not given)", "protection from apoptosis": "3.53%"}, {"smiles": "COc1ccc(Cc2nnc(N/N=C/c3ccccc3O)[nH]c2=O)cc1OC", "protection from apoptosis": "85.2% (active)"}, {"smiles": "Cc1ccc(N2C(=O)N3[C@@H]4c5ccccc5OC[C@@H]4[C@@H](c4ccccc4)[C@@]3(C)C2=O)cc1", "protection from apoptosis": "-1.96%"}, {"smiles": "C/C(N)=C(/C#N)C(=O)COC(=O)c1cc(-c2ccccc2)nc2ccc(Br)cc12", "protection from apoptosis": "7.58%"}, {"smiles": "COc1ccc(C(=O)O)cc1S(=O)(=O)NC1CCN(Cc2ccccc2)CC1", "protection from apoptosis": "-4.08%"}, {"smiles": "O=C(Nc1nc2ccc([N+](=O)[O-])cc2s1)c1ccc(S(=O)(=O)N2CCCc3ccccc32)cc1", "protection from apoptosis": "113% (active)"}, {"smiles": "CSc1ncc(Sc2ccccc2)c(C(=O)O)n1", "protection from apoptosis": "-2.15%"}, {"smiles": "Cc1c(CC(=O)NCCCCCC(=O)O)c(=O)oc2cc3occ(-c4ccccc4)c3cc12", "protection from apoptosis": "-7.43%"}, {"smiles": "COc1ccc(-c2c(C#Cc3ccsc3)c3cc(-c4ccc(CN5CCOCC5)cc4)ccc3n2C)cc1", "protection from apoptosis": "-5.34%"}, {"smiles": "CCOC(=O)[C@H]1[C@H]2COc3cc(OC)ccc3[C@@H]2N2C(=O)CN(Cc3ccc(Cl)cc3)C(=O)[C@@]12C", "protection from apoptosis": "-0.794%"}, {"smiles": "COC(=O)c1sc(-c2ccc(C(C)(C)C)cc2)cc1NC(=O)/C=C/C(=O)O", "protection from apoptosis": "99.2% (active)"}, {"smiles": "COc1ccc(CNC(=O)COC(=O)C(CCSC)N2C(=O)c3ccccc3C2=O)cc1", "note": "(stereo not given)", "protection from apoptosis": "-1.57%"}, {"smiles": "O=C(CNC(=O)c1ccccc1F)OCC(=O)c1c[nH]c2ccccc12", "protection from apoptosis": "-14.7%"}, {"smiles": "Cc1cccc(NC(=O)Nc2nnc(-c3ccccc3)o2)c1", "protection from apoptosis": "-2.12%"}, {"smiles": "Cc1cc(-c2n[nH]c(=S)n2/N=C/C(Br)=C/c2ccccc2)n[nH]1", "protection from apoptosis": "84.8% (active)"}, {"smiles": "Cc1ccc(C(=O)Nc2ccn(C)n2)cc1", "protection from apoptosis": "-7%"}, {"smiles": "C/C(CC(=O)Nc1ccc(N(C)C)cc1)=N\\NC(=O)c1ccccc1F", "protection from apoptosis": "1.37%"}, {"smiles": "COC(=O)[C@]1(Cc2ccccc2)N[C@H](CN(C)S(=O)(=O)c2ccc(OC(F)(F)F)cc2)[C@@H]2C(=O)N(C)C(=O)[C@@H]21", "protection from apoptosis": "-3.66%"}, {"smiles": "CC1CCCCC1NC(=O)COc1ccc(C#N)cc1", "note": "(stereo not given)", "protection from apoptosis": "0.693%"}, {"smiles": "COc1ccc(S(=O)(=O)N(C)C[C@@H]2Oc3ccc(NS(=O)(=O)c4cn(C)cn4)cc3C(=O)N([C@@H](C)CO)C[C@@H]2C)cc1", "protection from apoptosis": "-2.08%"}, {"smiles": "Fc1ccccc1COc1cccc2cccnc12", "protection from apoptosis": "-7.41%"}, {"smiles": "COc1ccc(NC(=O)/C(Cl)=C(/Cl)S(=O)Cc2ccc(C)cc2)cn1", "note": "(stereo not given)", "protection from apoptosis": "106% (active)"}, {"smiles": "C#CCOCCOCCOCCNc1nc(N2CCN(C(=O)[C@H](CCC(=O)O)n3cc(CN)nn3)CC2)nc(N2CCN(C(=O)[C@H](CCC(=O)O)n3cc(CN)nn3)CC2)n1", "protection from apoptosis": "-5.06%"}, {"smiles": "Cc1cccc(N=C2NN=C(c3c[nH]c4ccccc34)CS2)c1", "protection from apoptosis": "22.1%"}, {"smiles": "COc1ccc(S(=O)(=O)N(C)C[C@@H]2Oc3ccc(NC(=O)Nc4c(C)noc4C)cc3C(=O)N([C@H](C)CO)C[C@@H]2C)cc1", "protection from apoptosis": "4.1%"}, {"smiles": "C#CCOCCOCCOCCNc1nc(N2CCN(C(=O)[C@H](CO)n3cc([C@@H](N)C(C)C)nn3)CC2)nc(N2CCN(C(=O)[C@H](CCC(=O)O)n3cc([C@@H](N)[C@H](C)CC)nn3)CC2)n1", "protection from apoptosis": "-6.94%"}, {"smiles": "CC(C)(C)c1cc(C(=O)N/N=C/c2ccc([N+](=O)[O-])s2)n[nH]1", "protection from apoptosis": "111% (active)"}, {"smiles": "O=C(Nc1ccc(C(F)(F)F)cc1)c1cccc(-n2cnnn2)c1", "protection from apoptosis": "8.03%"}, {"smiles": "O=[N+]([O-])/C=C/c1ccc2c(ccn2Cc2ccccc2)c1", "protection from apoptosis": "102% (active)"}, {"smiles": "COc1cccc(CC(=O)Nc2nc(-c3ccc(OC)c(OC)c3)cs2)c1", "protection from apoptosis": "-4.99%"}, {"smiles": "O=C(COC(=O)COc1cccc(F)c1)NCC1CCCCC1", "protection from apoptosis": "-3.55%"}, {"smiles": "Cc1ccc2c(c1)NC(=O)[C@@]1(C)[C@@H](c3ccccc3)[C@H]3COc4ccc(Cl)cc4[C@@H]3N1C2=O", "protection from apoptosis": "-5.63%"}, {"smiles": "Cc1cc(C)c[n+](-c2nc3ccccc3nc2[N-]S(=O)(=O)c2cccs2)c1", "protection from apoptosis": "-3.34%"}, {"smiles": "Cc1cc(C(=O)N/N=C/c2ccccn2)c2ccccc2n1", "protection from apoptosis": "-6.79%"}, {"smiles": "CC(CNC(=O)Cn1cnc2c(OCc3ccccc3)ncnc21)c1ccccc1", "note": "(stereo not given)", "protection from apoptosis": "0.936%"}, {"smiles": "Cc1ccc(S(=O)(=O)Nc2nc(C)cc(N/N=C/c3ccc(O)cc3)n2)cc1", "protection from apoptosis": "-0.0503%"}, {"smiles": "COc1cccc(/C=N/NC(=O)c2[nH]nc3c2CCc2ccccc2-3)c1O", "protection from apoptosis": "82.2% (active)"}, {"smiles": "COc1cccc2c(N/N=C/c3ccco3)cc(C)nc12", "protection from apoptosis": "0.451%"}, {"smiles": "COc1ccc(/C=N/Nc2nc3ccccc3c(=O)[nH]2)cc1", "protection from apoptosis": "12%"}, {"smiles": "CN(CC(=O)Nc1ccc(C(N)=O)cc1)S(=O)(=O)c1ccc2c(c1)OCCO2", "protection from apoptosis": "-4.98%"}, {"smiles": "Cc1ccc(-n2ncc3c2CCCC3NC(=O)c2cnccn2)cc1C", "note": "(stereo not given)", "protection from apoptosis": "2.44%"}, {"smiles": "Cc1ccc(Nc2ccccc2N)cc1", "protection from apoptosis": "-7.56%"}, {"smiles": "Cc1cccc2nc(CSc3nc4[nH]ncc4c(=O)n3-c3cccc(Cl)c3)cc(=O)n12", "protection from apoptosis": "92.7% (active)"}, {"smiles": "Cc1noc(C)c1NC(=O)Nc1cccc2c1O[C@H](CN(C)S(=O)(=O)c1c(C)noc1C)[C@@H](C)CN([C@H](C)CO)C2=O", "protection from apoptosis": "1.37%"}, {"smiles": "CCCc1ccc(-c2csc(NC(=O)Cc3cccs3)n2)cc1", "protection from apoptosis": "6.06%"}, {"smiles": "O=C(NCCc1ccc(C(F)(F)F)cc1)c1ccc2c(c1)OCO2", "protection from apoptosis": "5.32%"}, {"smiles": "COc1ccc(CCNc2cc(N3CCN(C(=O)c4ccccc4OC)CC3)ccc2[N+](=O)[O-])cc1OC", "protection from apoptosis": "85.3% (active)"}, {"smiles": "Cc1ccc(Nc2c3c(nc4ccccc24)CCC3)cc1", "protection from apoptosis": "82.4% (active)"}, {"smiles": "COc1ccc(OC)c(-c2csc(NC(=O)COC(=O)C3CC3)n2)c1", "protection from apoptosis": "-4.15%"}, {"smiles": "N#Cc1cccc(NC(=O)C2CCCN(C(=O)c3ccc(Cl)cc3)C2)c1", "note": "(stereo not given)", "protection from apoptosis": "0.765%"}, {"smiles": "COc1cccc(OCc2cc(C(=O)N3CCN(C(=O)c4ccco4)CC3)no2)c1", "protection from apoptosis": "-1.9%"}, {"smiles": "COc1ccc(-c2nn(-c3ccccc3)cc2/C=C\\C(=O)Nc2ccc(C(=O)O)cc2)cc1", "protection from apoptosis": "8.98%"}, {"smiles": "CC[C@H]1CN2CCc3cc(OC)c(OC)cc3[C@@H]2C[C@@H]1C[C@H]1NCCc2cc(OC)c(OC)cc21", "protection from apoptosis": "81.8% (active)"}, {"smiles": "Fc1ccc(/C=N/Nc2nc(-c3cccnc3)nc3ccccc23)cc1", "protection from apoptosis": "12.4%"}, {"smiles": "Cc1ccc(-c2csc(NC(=O)C3=COCCO3)n2)cc1C", "protection from apoptosis": "98.3% (active)"}, {"smiles": "COc1ccc(-c2nn(-c3ccccc3)cc2/C=N/Nc2ccccn2)cc1OC", "protection from apoptosis": "59.9%"}, {"smiles": "CCCCCCn1c(CN2CCCCC2)nc2c1c(=O)n(C)c(=O)n2C", "protection from apoptosis": "2.42%"}, {"smiles": "COc1ccccc1NC(=O)/C=C/C(=O)O", "protection from apoptosis": "-6.73%"}, {"smiles": "N#Cc1ccc(Oc2cc(C(F)(F)F)nc(-c3ccccn3)n2)cc1", "protection from apoptosis": "-3.82%"}, {"smiles": "O=C(CC(O)(C(F)(F)F)C(F)(F)F)Nc1ccc(Cl)c(Cl)c1", "protection from apoptosis": "105% (active)"}, {"smiles": "Cc1cc(C)nc(N/N=C/c2c(CO)cnc(C)c2O)n1", "protection from apoptosis": "-3.01%"}, {"smiles": "COc1cccc(NC(=O)NCc2ccc(F)cc2)c1", "protection from apoptosis": "-3.25%"}, {"smiles": "CC(C)OCCCNC(=O)c1cc(Sc2ccc(F)cc2)nc2ccccc12", "protection from apoptosis": "0.00619%"}, {"smiles": "CC(=O)c1c(C)[nH]c(C(=O)COc2ccc3c(C)cc(=O)oc3c2)c1C", "protection from apoptosis": "-1.3%"}, {"smiles": "COC(=O)[C@]1(Cc2ccccc2)N[C@H](CN(C)S(=O)(=O)c2ccc(OC(F)(F)F)cc2)[C@@H]2C(=O)N(Cc3ccccc3)C(=O)[C@@H]21", "protection from apoptosis": "10.5%"}, {"smiles": "O=C(Cn1cnc2c(OCc3ccccc3)ncnc21)NCc1nc2ccccc2[nH]1", "protection from apoptosis": "-9.45%"}, {"smiles": "COc1cccc(/C=N/Nc2ccc(Cl)nn2)c1", "protection from apoptosis": "0.496%"}, {"smiles": "CCn1c(=N)n(CC(=O)c2cccc(OC)c2)c2ccccc21", "protection from apoptosis": "-5.87%"}, {"smiles": "Cc1c(C(=O)Nc2cccc(S(=O)(=O)N3CCOCC3)c2)oc2ccccc12", "protection from apoptosis": "-9.31%"}, {"smiles": "CN(C)CCNC(=O)c1[nH]nc2c1CCc1ccccc1-2", "protection from apoptosis": "-8.17%"}, {"smiles": "CCN(C[C@H]1N[C@@](Cc2ccccc2)(C(=O)OC)[C@H]2C(=O)N(Cc3ccccc3)C(=O)[C@@H]12)C(=O)c1ccc(C)cc1", "protection from apoptosis": "13.6%"}, {"smiles": "O=C(O)c1ccc(N/N=C/c2cn(-c3ccccc3)nc2-c2cccs2)cc1", "protection from apoptosis": "-0.771%"}, {"smiles": "Cn1nccc1C(=O)NC1CCCc2c1cnn2-c1ccccc1F", "note": "(stereo not given)", "protection from apoptosis": "111% (active)"}, {"smiles": "CCN(C[C@H]1N[C@@](CC)(C(=O)OC)[C@H]2C(=O)N(Cc3ccccc3)C(=O)[C@@H]12)S(=O)(=O)c1ccccc1", "protection from apoptosis": "-2.88%"}, {"smiles": "O=C(COc1ccccc1F)NNC(=O)c1cc(Br)ccc1Cl", "protection from apoptosis": "4.16%"}, {"smiles": "NS(=O)(=O)c1ccc(CNC(=O)c2cccc(S(=O)(=O)N3CCc4ccccc43)c2)cc1", "protection from apoptosis": "1.37%"}, {"smiles": "Cn1nccc1C(=O)NC1CCCc2c1cnn2-c1ccc(F)cc1F", "note": "(stereo not given)", "protection from apoptosis": "132% (active)"}, {"smiles": "CCOCCCNc1nc(-c2ccccc2)nc2ccccc12", "protection from apoptosis": "4.15%"}, {"smiles": "COc1ccc(CCNC(=O)COC(=O)c2cnc(Cl)c(Cl)c2)cc1", "protection from apoptosis": "-3.76%"}]}]}
